PubChem BioAssay (NCI)
The panel holds about 83,000 compounds, 20% with a hit somewhere; the sample as a whole holds those more often.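 48-hour exposure, single concentration, 96-well plates; percent growth endpoint where 0 means no net growth. Active: below 10.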 Unmarked numbers belong to inactive results. Calls of active or inactive are those of the source.

Key:
Assay in all cases: NCI-60 one-dose screen, 48 h (100 = growth as untreated, 0 = no growth, -100 = all killed)
Details in all cases: 10 µM unless noted
T-47D breast = tested on: T-47D breast
BT-549 breast = tested on: BT-549 breast
MDA-MB-435 melanoma = tested on: MDA-MB-435 melanoma
SW-620 colon = tested on: SW-620 colon
MCF7 breast = tested on: MCF7 breast
HCT-116 colon = tested on: HCT-116 colon
HCC-2998 colon = tested on: HCC-2998 colon
KM12 colon = tested on: KM12 colon

Compound | growth (T-47D breast) | growth (BT-549 breast) | growth (MDA-MB-435 melanoma) | growth (SW-620 colon) | growth (MCF7 breast) | growth (HCT-116 colon) | growth (HCC-2998 colon) | growth (KM12 colon)
CCCCNc1nc(NN2C(=O)c3cccc4cccc(c34)C2=O)nc(-n2cnc3ccccc32)n1 | 74.7% | 98.8% | 99.2% | 109% | 72.6% | 88.3% | 105% | 25.4%
Cc1nc2ccccc2c(/C=C/c2ccc(Cl)cc2)c1C(=O)/C=C/c1ccc(C(F)(F)F)cc1 | -18.2% (active) | -51.7% (active) | -95.4% (active) | -57.5% (active) | -29.6% (active) | -53.6% (active) | -81.3% (active) | -74.1% (active)
CNCCCC12CCC(c3ccccc31)c1ccccc12 | 89% | 78.3% | 78.9% | 98.2% | 87.3% | 69.1% | 50.5% | 94.1%
C[C@H]1[C@H]2[C@H]3CC[C@@H]4[C@@]5(C)CC[C@H](O)C(C)(C)[C@@H]5CC[C@@]4(C)[C@]3(C)CC[C@]23CO[C@]1(C)[C@@H](C(=O)/C=C\c1cccnc1)C3 | 30.2% | 57.2% | 34.5% | 32.3% | 23.7% | 14.4% | 69.9% | 54.4%
c1ccc(Nc2cc(-c3cccnc3)[nH]n2)cc1 | 99.5% | 99.4% | 101% | 115% | 88.9% | 105% | 104% | 96.3%
CC(=O)c1ccc(Nc2nc(C(C)=O)c(C)s2)cc1 | 92.4% | 105% | 100% | 96.2% | 83.6% | 104% | 98.3% | 98.5%
CN(C)c1ccc2nc3ccc(=[N+](C)C)c([N+](=O)[O-])c-3sc2c1 | 10.3% | 40.5% | 41.9% | 24.4% | 7.94% (active) | 20.7% | 42.7% | 34.6%
COc1ccc(C(=O)C[C@]2(O)C(=O)Nc3c(Cl)ccc(Cl)c32)cc1 | 29.9% | 49.8% | -40.9% (active) | 21.4% | 19.7% | 17% | 23.1% | 47.6%
CCOC(=O)c1cnn2c3ccccc3n(S(=O)(=O)c3ccc(OC)cc3)c12 | 71.8% | 17.5% | 2.91% (active) | 25.9% | 18.5% | 14.4% | 16.9% | 25.9%
C=C1CC[C@@]2(C#N)[C@H]3[C@H](CC[C@@H]2C)[C@@H](C)C[C@@H](CC(C)(C)C#N)[C@H]13 | 21.5% | 50.4% | 35.9% | 49.9% | 21.1% | 14.5% | 37.3% | 35.7%
N#CC1=C(N)Oc2c(sc3c(Br)cccc23)C1c1ccc(Br)cc1 (stereo not drawn) | 23.3% | 48.3% | -53% (active) | 24.4% | 10.9% | 26.6% | 12.9% | 17.8%
Cc1ccc(-c2nc(N3CCN(C(=O)c4ccc(OC(F)(F)F)cc4)CC3)c3ccccc3n2)cc1 | 61.7% | 91.9% | 92.5% | 97% | 92.9% | 85.3% | 97.1% | 93%
Oc1ccc(-c2nc3ccc4[nH]ncc4c3c3c2CCCC3)c2cccnc12 | 15.1% | -12.9% (active) | -7.42% (active) | 7.64% (active) | 2.05% (active) | 2.74% (active) | 5.08% (active) | 2.51% (active)
CC([C@H]1CCC2C3CCC4C(=O)C(NC=O)=CC[C@]4(C)C3CC[C@@]21C)N(C)C (stereo partly drawn) | -12.7% (active) | 49.5% | -26% (active) | -48.5% (active) | 17.3% | -7.83% (active) | 19% | 17.8%
C=C1C(=O)O[C@H]2[C@H]1CC/C(COC(=O)C(C)c1ccc(CC(C)C)cc1)=C\CC[C@@]1(C)O[C@@H]21 (stereo partly drawn) | -35% (active) | -1.34% (active) | -11.7% (active) | -60.1% (active) | 9.15% (active) | -73.7% (active) | 72.2% | 31.8%
NCCCNc1nc2ccc(Cl)cc2c2c(=O)c3cc(F)ccc3sc12 | 76.3% | 106% | 30.8% | -79% (active) | 47.2% | -47.8% (active) | -40.8% (active) | 11.8%
